We go through 49 molecules from PubChem BioAssay AID1347416 (National Center for Advancing Translational Sciences (NCATS), 2020).

“And” between values parts separate entries of the source, which are not always exact repeats. Equal values may be shown once. In all, about 4,100 compounds went through this assay and about 1,600 (39%) were called active. Another 25% or so got no clear call; they are omitted. Some of the results follow. Values without a mark were called inactive. The call rests on the fitted dose curve; in most records, active means well fitted inhibition curve with a large enough effect; inconclusive means small, poorly fitted or top-dose-only effect; inactive means no such curve, though single readings can be large or run the other way.
On the % scale 0 is the no-effect control and ±100 the full control effect; potency means the concentration at half of the fitted maximal effect.

The test is described as follows: qHTS Validation assay for Inhibitors of Plasmodium falciparum Dd2 growth in vitro. Further: nearly all actives have a fitted effect of over 70% in size. Conditions: P. falciparum Dd2 in RBCs, SYBR Green growth, 72 h; series mostly up to 28.7 µM; activity change, negative = inhibition: at the top concentration. From the text: Malaria, a parasitic disease spread to humans through the bite of a Plasmodium infected Anopheles mosquito, continues to be a global health burden affecting millions of people, with an estimated 228 million cases and 405,000 deaths in 2018. Concerns about safety and limitations of current antimalarial treatments strongly emphasize the need to develop new therapeutic options. The scarce number of chemotypes and validated drug targets with efficacy against the liver stage, have hindered development of new antimalarials. To address this, a chemoprophylactic drug discovery effort was conducted through a combined phenotypic high-throughput asexual blood stage and liver stage screen, providing a robust foundation to identify liver-stage active lead chemotypes. Compounds were initially screened against Plasmodium falciparum Dd2 strain parasites using a in vitro SYBRGreen-1 based 72 hr proliferation assay to identify novel chemotypes to advance to liver stage assays. NIH/NCATS Early Translation Branch Assay Submitter (PI): Anton Simeonov Ph.D.
[…] Assay Protocol: PROTOCOL TABLE (as described by Inglese et al., 2007) SEQUENCE No. (e.g., 1, 2, 3, etc.); PARAMETER (e.g., Cells, Incubation, Reagent, etc.); VALUE; DESCRIPTION SEQUENCE, Parameter, Description 1; Reagent; 3 uL complete malaria growth medium, 1536 TC treated Black clear bottom plate 2; Controls; 23 nL positive control artesunate (300 nM final) to column 1; Neutral control DMSO to columns 2-4 3; Compound; 23 nL of compounds in dose response concentration (29 uM to 0.5 nM final) 4; Reagent; 5 uL malaria infected red blood cells (2.5% hematocrit final, 0.3% parasitemia 5; Time; 72 hours at 37C (5% O2, 5% CO2, 90% N2; 95% Rh) 6; Reagent; 2 uL lysis buffer/SYBRGreen-1, 25 sec shake immediately following dispense 7; Time; ~16 hours at 37C (5% O2, 5% CO2, 90% N2; 95% Rh) 8; Detector; EnVision (PerkinElmer) bottom read at 485/14nm excitation and 535/25 nm emission NOTES (numbers refer to sequence above): 1; Complete Malaria Growth Media: 1X RPMI-1640 w/L-glutamine, 5.5g/L Albumax II, 367 uM Hypoxanthine, 25 mM HEPES, 0.25% Sodium Bicarbonate, 35 uM Gentamicin sulfate 2; Controls were added using the Kalypsis Pintool (Wako USA) equipped with 1536 pinhead 3; Compounds were added in a 7-point, titration with a high final concentration of 29 uM by Pintool from seven inter-plate titrations of library plates and two DMSO control plates at the beginning and end (see Yasgar et al., 2008). 4; Red blood cells infected with Plasmodium falciparum Dd2 parasites were used. 6; Lysis buffer: 20 mM Tris-HCl, 10 mM EDTA, 0.16% Saponin, 1.6% Triton-X, 10X SYBR Green. REFERENCE: Inglese J, Shamu CE, Guy RK. 2007. Reporting data from high-throughput screening of small-molecule libraries. Nat Chem Biol. doi:10.1038/nchembio0807-438 Yasgar A, Shinn P, Jadhav A, Auld D, Michael S, Zheng W, Austin CP, Inglese J, Simeonov A. 2008. Compound Management for Quantitative High-Throughput Screening. J Lab Autom 13:79-89. doi:10.1016/j.jala.2007.12.004
As to `Cc1ccc(C(=O)N2[C@H]3CC[C@@H]2c2cnc(-c4ccccc4)nc2C3)cn1`, the “activity change, negative = inhibition” value is -30.1%.

As to `CCN1CCN(Cc2cc(Br)cc(Br)c2O)CC1`, the Potency is 7.5 µM (active).

As for `CC(C)N1CC=C(c2c[nH]c3ccccc23)CC1`, the Potency is 10.6 µM (active).

As to `COC(=O)C(C)Oc1cc(C)cc2oc(=O)c3c(c12)CCC3` (centres undefined), the “activity change, negative = inhibition” value was -27.6%.

Turning to `C=CC1CN2CCC1CC2C(OC(C)=O)c1ccnc2ccc(OC)cc12` (centres undefined), the Potency is 1.68 µM (active).

On to `COc1cc(C2NCc3ccccc3-n3cccc32)ccc1O` (centres undefined), for which the Potency is 2.66 µM (active).

For the molecule `CC(C)(C)CN1CCC2(COc3ccncc3S(=O)(=O)N2)C1` (centres undefined), the “activity change, negative = inhibition” value is 55.1%.

Turning to `Cn1nc(C2CCCCC2)cc1[C@H]1CN2CC[C@H]1C[C@@H]2CNC(=O)c1cccs1`, the Potency is 13.7 µM (active).

`COc1ccc(NC(=O)OC[C@H]2C[C@@H]3CCN2C[C@@H]3c2cc(C3CCCC3)nc(-c3ccncc3)n2)cc1`: the Potency is 4.22 µM (active).

Regarding `CCOc1cccc(CNCCc2c(C)[nH]c3ccc(OC(F)(F)F)cc23)c1O`, the Potency is 2.37 µM (active).

Regarding `Cc1ccc(O)c(CN2CCN(c3ccccc3)CC2)c1`, the Potency is 2.99 µM (active).

Consider `CCOC(=O)C1(c2ccccc2)CCN(CCC(C#N)(c2ccccc2)c2ccccc2)CC1`, for which the Potency was 5.31 µM (active).

Turning to `CC(C)(C)c1ccc(NC(=O)OC[C@H]2C[C@@H]3CCN2C[C@@H]3c2cc(C3CCCC3)nc(-c3ccncc3)n2)cc1`, the Potency is 2.11 µM (active).

For `Oc1ccc(C2NCc3ccccc3-n3cccc32)cc1Cl` (centres undefined), the Potency is 1.19 µM (active) and 1.5 µM (active).

On to `Oc1ccc(Br)cc1CN1CCN(c2ccccc2)CC1`, for which the Potency was 2.11 µM (active).

As for `O=C(NC1CN2CCC1CC2)c1ccc(-c2ccc([N+](=O)[O-])cc2)o1` (centres undefined), the “activity change, negative = inhibition” value is 13.2%.

As for `CCCCCSc1cc(O)c(C(CNC)C(C)C)cc1OC` (centres undefined), the Potency was 0.168 µM (active).

With `CCC(CC)c1cc([C@H]2CN3CC[C@H]2C[C@@H]3CNC(=O)c2ccccc2)nc(-c2ccncc2)n1`, the Potency is 10.6 µM (active).

For the molecule `CN(C)CC1CSCCC1(O)c1ccccc1Cl` (centres undefined), the Potency is 5.96 µM (active).

With `COc1ccc(-c2cc([C@H]3CN4CC[C@H]3C[C@@H]4CNC(=O)NC3CCCCC3)n(C)n2)cc1`, the Potency is 1.88 µM (active).

In the case of `CCC(CC)c1cc([C@H]2CN3CC[C@H]2C[C@@H]3CNC(=O)COc2ccccc2)nc(-c2ccncc2)n1`, the Potency was 1.5 µM (active).

`CCC(CC)c1cc([C@H]2CN3CC[C@H]2C[C@@H]3CNC(=O)c2ccc(C)cc2)nc(-c2ccncc2)n1`: the Potency is 10.6 µM (active).

In the case of `CC(C)[C@@]1(NC(=O)[C@@H]2C[C@@H]3c4cccc5[nH]cc(c45)C[C@H]3N(C)C2)O[C@@]2(O)[C@@H]3CCCN3C(=O)[C@H](Cc3ccccc3)N2C1=O`, the Potency was 2.37 µM (active).

Turning to `CCN(CC)C1=NC(=[N+](CC)CC)c2ccccc21`, the Potency is 5.31 µM (active).

Turning to `Oc1cc2c(cc1CN1CCN(c3ccccc3)CC1)CCC2`, the Potency was 3.35 µM (active).

On to `COc1cc2c(cc1OCc1ccccc1)N(C(=O)c1cc3ccccc3[nH]1)CC21CCN(C)CC1`, for which the Potency was 0.944 µM (active).

For `CCC1(OC(=O)CN)C(=O)OCc2c1cc1n(c2=O)Cc2cc3ccccc3nc2-1` (centres undefined), the Potency is 6.68 µM (active).

Regarding `CCC(CC)c1cc([C@H]2CN3CC[C@H]2C[C@@H]3CNC(=O)NCc2ccccc2)nc(-c2ccncc2)n1`, the Potency was 4.22 µM (active).

Turning to `O=C(c1cc(C(=O)NCc2ccccc2)c(=O)n(Cc2ccccc2)c1)c1cc(Br)ccc1O`, the Potency was 4.73 µM (active).

Consider `N#Cc1nn(-c2c(Cl)cc(C(F)(F)F)cc2Cl)c(N)c1S(=O)C(F)(F)F` (centres undefined), for which the Potency is 9.44 µM (active).

As for `COC(=O)C1=C(c2ccc(-c3ccccc3)c(F)c2)C[C@@H]2CC[C@H]1N2C(=O)NCc1cccc2ccccc12`, the Potency is 10.6 µM (active).

Consider `CCOc1c(Cl)cc(CNC(C)C(O)c2ccccc2)cc1OC` (centres undefined), for which the Potency is 6.68 µM (active).

As for `COc1cc2c(cc1OCc1ccccc1)NC(=O)C21CCN(c2ccccn2)CC1`, the Potency is 15.3 µM (active).

`C[n+]1c2ccccc2nc2ccc(NCCO)cc21`: the Potency is 1.19 µM (active).

Take `COc1ccc2ccc(O)c(CN3CC=C(c4ccccc4)CC3)c2c1`: the Potency is 8.41 µM (active).

Turning to `O[C@H]1[C@H](NCC2CCCC2)[C@@H](c2ccccc2)C[C@H]1O`, the Potency is 6.11 µM (active).

As to `C#C[C@H]1CN2CC[C@H]1C[C@@H]2CNCc1ccc(F)c(F)c1`, the Potency is 13.7 µM (active).

For the molecule `Oc1ccc(Cl)cc1CN1CCN(Cc2ccccc2)CC1`, the Potency is 0.944 µM (active).

As to `COc1ccc(-c2cc([C@H]3CN4CC[C@H]3C[C@@H]4CNS(=O)(=O)c3ccc(Cl)cc3)n(C)n2)cc1OC`, the Potency is 2.99 µM (active).

On to `CCC(CC)c1cc([C@H]2CN3CC[C@H]2C[C@@H]3CNS(=O)(=O)c2ccccc2C#N)nc(-c2ccncc2)n1`, for which the Potency is 1.5 µM (active).

In the case of `COc1ccc(CN2CCCC(C(=O)c3ccc(Cl)cc3)C2)c(O)c1` (centres undefined), the Potency is 0.531 µM (active).

For `CC(C)CCNC(=O)c1cc(C(=O)c2cc(F)ccc2O)cn(CCC(C)C)c1=O`, the Potency was 2.11 µM (active).

Turning to `Cc1nc(-c2ccccc2)cc([C@H]2CN3CC[C@H]2C[C@@H]3CN(Cc2ccco2)Cc2ccco2)n1`, the Potency is 2.99 µM (active).

As for `CCCCn1c(NS(=O)(=O)c2ccccc2)c(C(=O)OCC)c2nc3ccccc3nc21`, the Potency is 10.6 µM (active).

Regarding `Cc1noc(C)c1Cc1ccc(C(=O)N2[C@H]3CC[C@@H]2c2cnc(-c4ccccc4)nc2C3)o1`, the Potency was 9.44 µM (active).

Take `COc1cc2c(cc1OCc1ccccc1)N(C(=O)c1cc3ccccc3n1C)CC21CCN(C)CC1`: the Potency is 2.11 µM (active).

As for `COc1ccccc1N1CCN(Cc2cc(C)c(C)cc2O)CC1`, the Potency was 0.376 µM (active).

As for `COc1cccc(CC(=O)N2[C@H]3CC[C@@H]2c2cnc(-c4ccc(F)cc4)nc2C3)c1`, the “activity change, negative = inhibition” value is -7.05%.

`Cc1ccccc1CN1C(=O)CN=C(c2ccccc2)c2cc(Cl)ccc21`: the Potency is 16.8 µM (active).
